Screen size: about 6,200 compounds; about 2,900 (47%) were called active. Cut-off read from the data, not from the text of the source: active = inhibition above about 50%; inactive = the rest. The set was probably picked from earlier hits. The list shows a part of the results. Where a SMILES comes first, the peptide text is derived from it. [ ]: non-standard residue; d: D form. Orn = NCCC[CH](N)C(=O)O

A short description of the assay: Mycobacterium tuberculosis growth inhibition, primary screen (AID 1259343). Particulars: inhibition: at 10 µM, active compounds read high; outcome: 10 uM.
A word on the inhibition: it is the relative decrease from the control value, in per cent. Consider `c1ccc(Cn2nnc3c(Sc4ncco4)ncnc32)cc1`, for which the inhibition is 68.9% (active).

For `COc1ccc(Br)cc1CN(C)CC(=O)Nc1cc(Cl)cc(Cl)c1`, the inhibition was -7.89% (inactive).

As to `Cc1nnc2n1N=CC=C(c1ccccc1)S2`, the inhibition was 54.6% (active).

For `COc1cccc(-c2cnnc(NCCc3ccccc3F)n2)c1`, the inhibition was 19.2% (inactive).

Regarding `COc1cc(-c2ccc(=O)n(Cc3ccccc3C)n2)cc(OC)c1OC`, the inhibition entry was “inactive”.

Regarding `CN(Cc1cccc(C#N)c1)C(=O)c1cc2c(s1)CCCCCC2`, the inhibition is 30.1% (inactive).

With `COc1ccc(CC(=O)Nc2cc(C)nn2-c2nc(C)c(C)c(=O)[nH]2)cc1OC`, the inhibition was 100% (active).

With `CC(NCc1ccco1)c1nnc(-c2ccc(F)cc2)o1` (stereo not given), the inhibition is 25.6% (inactive).

`CCOC(=O)COc1ccc(C)cc1C(=O)c1cnc2c(c1)COc1ccccc1-2`: the inhibition was 61.1% (active).

Take `CNC(C)c1ccc(Sc2ccc(C(C)C)cc2)c(F)c1` (stereo not given): the inhibition was 67% (active).

As for `CCc1ccc(CNC(=O)c2cncc(Br)c2)s1`, the inhibition is 83.2% (active).

Turning to `Clc1ccc(CNCc2cn[nH]c2-c2ccc(-c3ccccc3)cc2)s1`, the inhibition was 74.1% (active).

On to `COc1ccc(Cl)c2sc(N(CCCN(C)C)C(=O)Cc3ccccc3)nc12`, for which the inhibition was 69.2% (active).

In the case of `Fc1ccc(SCCc2ccncc2)cc1`, the inhibition is 57.7% (active).

On to `CC(=O)N1CCc2cc(-c3nc(COc4ccccc4)sc3C)ccc21`, for which the inhibition is 37.8% (inactive).

Turning to `CCN(CC)S(=O)(=O)c1ccc(N=Nc2c(C)nn(-c3ccccc3)c2N)cc1`, the inhibition is 25.3% (inactive).

As to `CC(C)CC1NC(=O)C(CCCN)NC(=O)C(C(C)C)NC(=O)C2CCCN2C(=O)C(Cc2ccccc2)NC(=O)C(CC(C)C)NC(=O)C(CCCN)NC(=O)C(C(C)C)NC(=O)C2CCCN2C(=O)C(Cc2ccccc2)NC1=O` (stereo not given) (cyclo(FPV[Orn]LFPV[Orn]L); configuration not given here), the inhibition is 46.4% (inactive).

For `CC(C)Cc1csc2nc(Cc3cccs3)[nH]c(=O)c12`, the inhibition is 42% (inactive).

As for `Fc1cccc(CN2CCN(Cc3ccc(-c4cccnc4)cc3)CC2)c1`, the inhibition is 46.7% (inactive).

Regarding `COc1cccc2c1OCCCN(Cc1nc(Cc3ccccc3Cl)no1)C2`, the inhibition is 14.3% (inactive).

`COc1ccc(CCc2nnc(CCC(=O)N3CCC(c4ccc(F)cc4)C3)o2)cc1` (stereo not given): the inhibition is 15.2% (inactive).

As for `Cc1cc(S(=O)(=O)NC2CCCCC2C)ccc1Cl` (stereo not given), the inhibition was 14.4% (inactive).

Turning to `CC1(C)C(C(Cl)Cl)C2(Cl)C(Cl)C(Cl)C1(Cl)C2(Cl)Cl` (stereo not given), the inhibition was 76.2% (active).

With `COc1ccc(Cl)cc1NCC(=O)N1CCc2sccc2C1`, the inhibition was 83.7% (active).

Consider `Cc1nc(CNS(=O)(=O)c2c(C)c(C)c(C)c(C)c2C)cs1`, for which the inhibition was 6.48% (inactive).

In the case of `CC(C)C(C)NC(=O)Nc1nc(-c2ccccc2)ns1` (stereo not given), the inhibition is 83.1% (active).

For the molecule `Nc1ccc2c(c1)Cc1ccccc1-2`, the inhibition is 0.14% (inactive).

For the molecule `O=C(NCc1ccc(OCC2CC2)nc1)c1cccc2cn[nH]c12`, the inhibition was 79.9% (active).

Regarding `Oc1ccc2ccccc2c1C=NC1CC1`, the inhibition is 37.4% (inactive).

With `Cc1cc(=O)[nH]c(-n2nc(C)cc2NC(=O)c2ccc(C)c(C)c2)n1`, the inhibition was 100% (active).

In the case of `Cc1ccc(C(C)C)cc1OCCCn1cnc2ccccc21`, the inhibition was 78.4% (active).

With `Cc1ccc(NC(=O)N(C)Cc2ccccc2F)cc1Cl`, the inhibition is 4.94% (inactive).

`COc1ccc2c(C)nc(N=C(N)N)nc2c1`: the inhibition was 38.5% (inactive).

In the case of `CN(Cc1ccc2nsnc2c1)Cc1nc(COc2ccccc2)no1`, the inhibition is 65.2% (active).

Regarding `O=C(Nc1cccc(/C=C/c2ccccn2)c1)C1CCCC1`, the inhibition was 97.1% (active).

Regarding `C=CCNC(=O)CSc1nnc(-c2cccs2)o1`, the inhibition was 99.4% (active).

For `Nc1ncc([N+](=O)[O-])c(Sc2nc3ccccc3s2)n1`, the inhibition was -52.4% (inactive).

On to `O=C(Cc1ccc(C(F)(F)F)cc1)Nc1ncccc1O`, for which the inhibition is 82.2% (active).

`CCS(=O)(=O)N1CCC(C(=O)Nc2nc(-c3ccc(Br)cc3)cs2)CC1`: the inhibition is 33.8% (inactive).

As for `Cc1c(C(=O)OCC(C)C)[nH]c2c1C(=O)CCC2`, the inhibition was 60.5% (active).

On to `CCn1cc(C(CC(=O)O)c2cccc(F)c2)c2ccccc21` (stereo not given), for which the inhibition is 18.8% (inactive).

For `O=C(Cc1cc(-c2cc3ccccc3o2)on1)NCc1ccc(F)cc1`, the inhibition was 22.7% (inactive).

Turning to `CCc1sc(-c2nnc(-c3cccc(OC)c3)o2)cc1C`, the inhibition is 52.4% (active).

For the molecule `Cc1cc(I)ccc1N`, the inhibition was 83.3% (active).

Turning to `NC(=S)Nc1cccc(Br)c1`, the inhibition is 32.7% (inactive).

Turning to `Cc1ccc(CN(C)C(=O)COc2ccc(O)cc2)o1`, the inhibition is 80.2% (active).

Regarding `COc1ccc2cc(C(=O)C3CCCN(C(=O)CCC(=O)c4ccc(F)cc4)C3)ccc2c1` (stereo not given), the inhibition is 87.2% (active).

As for `CC(C)CCC(C)NC(=O)c1cc(O)cs1` (stereo not given), the inhibition was 37.3% (inactive).

For `O=C(Nc1ncccc1OC(F)F)c1cncc(Br)c1`, the inhibition is 89.3% (active).

On to `Cc1ccc(C(C)NC(=O)CN(C(=O)Cn2cnc(C)c2C)C(C)c2ccc(C)c(C)c2)cc1C` (stereo not given), for which the inhibition was 37.8% (inactive).

In the case of `O=c1[nH]cc(F)c(=O)[nH]1`, the inhibition was 67.9% (active).

As to `FC(F)(F)c1cc(Nc2ncnc3sccc23)ccc1Br`, the inhibition was 23.6% (inactive).

`CCOc1ccc(Oc2ccc(NC(=O)c3ccc(C)s3)cc2)cc1`: the inhibition was 44.9% (inactive).

In the case of `COc1ccc(-n2nnc3c(SCc4cccc(Cl)c4)ncnc32)cc1`, the inhibition was -33.7% (inactive).

`COc1ccc(-c2cc(C(=O)NN=Cc3ccc(Br)cc3)[nH]n2)cc1`: the inhibition is 36.8% (inactive).

In the case of `CC(Nc1nc(-c2cccs2)nc2cc(Cl)ccc12)c1ccccc1` (stereo not given), the inhibition is 3.37% (inactive).

On to `c1ccc2c(c1)oc1c(N3CCCCCC3)ncnc12`, for which the inhibition is -12.7% (inactive).

As for `COc1cccc(C(=O)Nc2cc(C3CC3)nn2-c2nc(C)cc(=O)[nH]2)c1OC`, the inhibition is 99.8% (active).

Take `O=C(NNC(=O)c1ccc(COc2ccccc2)o1)c1ccco1`: the inhibition was 59.7% (active).

Turning to `O=c1c2ccccc2oc2nc(C3CCCCC3)n(Cc3ccccc3)c(=O)c12`, the inhibition is -13.4% (inactive).

Turning to `Cc1[nH]nc(C(=O)N(Cc2cccc(F)c2)CC2CCCO2)c1Br` (stereo not given), the inhibition was -6.44% (inactive).

Regarding `CC(=O)C1=C(O)CC(c2ccccc2)SC1=Nc1ccccc1` (stereo not given), the inhibition is 57.6% (active).

Consider `CCCN(CC(=O)N(Cc1ccccc1)Cc1sccc1C)C(=O)Nc1ccc(C(=O)OCC)cc1`, for which the inhibition was 89.4% (active).

Consider `Cc1ccc(NC(=O)CCn2nc3ccccn3c2=O)cc1F`, for which the inhibition was 57.8% (active).

With `Cc1c(Cl)c(=O)oc2cc(O)ccc12`, the inhibition was -23% (inactive).

Source of the values: PubChem BioAssay AID1259343 (VanderVen Lab, College of Veterinary Medicine, Cornell …, 2017).
